The source of these data is PubChem BioAssay AID624305 (National Center for Advancing Translational Sciences (NCATS), 2012).

Structures are written as SMILES. Results filed as inconclusive are left out. Values without a mark were called inactive. Activity calls are given as the source filed them. The call rests on the fitted dose curve; in most records, active means well fitted activation curve with a large enough effect; inconclusive means small, poorly fitted or top-dose-only effect; inactive means no such curve, though single readings can be large or run the other way.
Potency means the concentration at half of the fitted maximal effect.

The experiment is described as follows: qHTS assay for re-activators of p53 using a Luc reporter: Hit Validation. Further: nearly all actives have a fitted effect of over 75% in size. On activation: 0% is about no effect. To be noted: p53-responsive luciferase reporter cells, luminescence, H1299 line expressing heat-sensitive Ala138Val p53; series mostly up to 46.1 µM; activation: at the top concentration. The procedure, abridged: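 Hit confirmation with a 1:5 dilution series, at 37 deg C for 24 hrs, in H1299 cells co-expressing temperature-sensitive p53-A138V and p53-responsive luciferase. Nocodazole served as control; luminescence read after 10 min with detection reagent.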
Turning to `CC1(C)NC(=O)N(CC(=O)N2CCN(S(=O)(=O)c3ccccc3C(F)(F)F)CC2)C1=O`, the “activation” value was 16.7%.

Consider `COCCSc1nnc(NC(=O)CCS(=O)(=O)c2ccccc2)s1`, for which the activation is -38.9% [at 9.22 µM].

With `Cc1nonc1NCn1nnc2ccccc21`, the activation is 7.94% [at 9.22 µM].

Take `c1ccc(-c2ccc(-c3ccccn3)nn2)nc1`: the Potency is 0.082 µM (active).

Take `Cc1ccc(Nc2nc(N)nc(CSc3nccn3C)n2)cc1`: the Potency is 2.31 µM (active).

In the case of `COc1ccccc1NC(CC(=O)c1ccccc1)C(=O)OCC(=O)c1ccc(F)cc1` (stereo not drawn), the Potency is 0.231 µM (active).

With `c1nc(C2CCCCC2)cc2cc3c(cc12)OCO3`, the Potency was 6.51 µM (active).

In the case of `Cc1cccc(NC(=O)Nc2ccc(C)cc2Br)c1`, the Potency is 16.4 µM (active).

`CCOC(=O)NC1(Nc2ccc(C)cc2)Oc2ccccc2O1`: the Potency was 16.4 µM (active).

In the case of `O=[N+]([O-])c1ccc(/C=N/NC(=S)Nc2ccccc2F)o1`, the “activation” value was 21.4%.

As to `c1ccc(-c2nnc(-c3ccccn3)nc2NC2CCCCC2)cc1`, the Potency was 18.4 µM (active).

`CCc1ccc2[nH]c(=O)c(CN(CCN3CCCC3)C(=O)NC3CCCCC3)cc2c1`: the “activation” value is 4.17%.

As for `S=c1[nH]nc(-c2ccco2)n1Cc1ccccc1`, the “activation” value was -16.1%.

`CC(=O)c1ccc(Nc2ncnc3c2oc2ccccc23)cc1`: the Potency is 1.64 µM (active).

In the case of `Cc1cc([N+](=O)[O-])ccc1NC(=O)/C=C/c1cccs1`, the “activation” value was 40.6%.

Consider `O=C(CCS(=O)(=O)c1ccccc1)Nc1ccc(-c2nc3ccccc3s2)cc1`, for which the Potency was 0.651 µM (active).

For the compound `Nn1cnnc1N/N=C\c1ccc(-c2ccccc2[N+](=O)[O-])o1`, the “activation” value was -84.4%.

As to `O=C(CSc1nc2ccccc2c(=O)[nH]1)c1ccc(O)c(O)c1`, the “activation” value is 21.4%.

With `CCOc1ccc(NC(=O)c2cnsn2)cc1`, the Potency is 2.31 µM (active).

Regarding `COC(=O)CSc1nc2cc(OC)ccc2cc1C#N`, the Potency is 9.2 µM (active).

Turning to `CC(C)c1ccc(C(O)c2nc3ccccc3n2C)cc1` (stereo not drawn), the “activation” value is 19.8%.

As for `CC(=O)Oc1ccc(Cl)cc1/C=C/c1ccc2ccccc2n1`, the Potency is 4.61 µM (active).

Regarding `Cc1ccc2oc(-c3ccc(C)c(NC(=S)NC(=O)c4cccs4)c3)nc2c1`, the Potency was 4.61 µM (active).

`COc1ccc(N2CCN(CCCNC(=O)C3(S(=O)(=O)c4ccc(Cl)cc4)CC3)CC2)cc1`: the “activation” value is -14.1%.

For `O=C(NCCC1=CCCCC1)c1ccc(F)c(S(=O)(=O)N2CCOCC2)c1`, the “activation” value was -84.4%.

With `Cc1ccc(CNc2cc(C(=O)O)ccc2Cl)s1`, the “activation” value is -12.5%.

Consider `Nc1ccc(-c2cnc(-c3ccc(N)cc3)nc2)cc1`, for which the Potency was 0.291 µM (active).

For the compound `c1ccc2cc3c(NCCN4CCOCC4)ccnc3cc2c1`, the “activation” value is 11.5%.

In the case of `Cc1c(C(=O)NC2=NCCS2)oc2ccccc12`, the Potency was 0.58 µM (active).

Take `O=C(NNc1c2ccccc2nc2ccccc12)c1ccc(O)cc1`: the “activation” value is -29.7%.

For `COc1ccc([N+](=O)[O-])cc1NC(=O)CSCc1ccc(Br)cc1`, the “activation” value was -26%.

With `Cc1nc2ccccc2nc(C)c1=NOCc1ccccc1Cl`, the “activation” value is 4.17%.

Turning to `C#CCn1c(=NC(=O)c2cccs2)sc2cccc(OCC)c21`, the “activation” value was -7.81%.

As for `COc1ccc(N(C(=O)Nc2ccc(Cl)cc2)C2=NCCC2)cc1`, the “activation” value was 30.2%.

Regarding `c1ccc2nc(-c3ccc(N4CCOCC4)cc3)ccc2c1`, the Potency is 0.164 µM (active).

With `CCOc1ccc(N/C=C/C(=O)c2ccccc2)c([N+](=O)[O-])c1`, the Potency is 0.461 µM (active).

Take `Cc1cccc(/C(N)=N/OC(=O)c2ccc3c(c2)OCO3)c1`: the Potency was 9.2 µM (active).

Consider `COc1ccc2c(c1)Cc1sc(NC(C)=O)nc1-2`, for which the Potency was 11.6 µM (active).
